Data: the supplement of paper PMC10849652
The full data set covers some 8,800 targets. This sample favours those with a hit. About 0.5% of all pairs of compound and target were hits. A number with no mark means an inactive call.

Assays:
Experiment in all cases: log2 fold change, soluble protein after heating vs DMSO (PISA); higher = thermal stabilisation; K562 lysate, 10 uM; active = over 0.2 and 3.5 SD of the protein, either way, in both replicates (recomputed)
[1] = compound: C1=CC=C(C=C1)[C@H](COC2=CC3=C(C=C2)NC(=O)N3)NC(=O)C4=CC=CN(C4=O)CC5=CC(=C(C=C5)F)F
Method in brief: (§1)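 Following dounce homogenisation of K562 pellets in PBS pH 7.4 with 1 mM MgCl2, crude extract at 1 mg/mL protein was incubated for 30 min with 10 μM compound. Aliquots were then heated for 3 min over 48°C-58°C and pooled, NP-40 was added to 0.5% at 4°C, and soluble protein was recovered as the supernatant at 21,000xg for 90 min. Channel-sum-equalised TMTpro 16plex LC-MS/MS quantified this protein. Each value, from duplicates, is a log-two fold change in thermal stability relative to solvent controls.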

[2] = compound: CC1=C(SC2=C1C(=N[C@H](C3=NN=C(N32)C)CC(=O)N)C4=CC=C(C=C4)Cl)C
Method in brief: as §1

[3] = compound: CC1=C2C(=CC=C1)N=C(N(C2=O)C3=CC=CC=C3C)CN4C=NC5=C(N=CN=C54)N
Method in brief: as §1

[4] = compound: Cc1sc2c(c1C)C(c1ccc(Cl)cc1)=N[C@@H](CC(=O)OC(C)(C)C)c1nnc(C)n1-2
Method in brief: as §1

[5] = compound: c1ccc([C@@H]2C[C@H]2NC2CCNCC2)cc1
Method in brief: as §1

UniProt Q9UHV9, sequence (Q9UHV9 whole entry, looked up): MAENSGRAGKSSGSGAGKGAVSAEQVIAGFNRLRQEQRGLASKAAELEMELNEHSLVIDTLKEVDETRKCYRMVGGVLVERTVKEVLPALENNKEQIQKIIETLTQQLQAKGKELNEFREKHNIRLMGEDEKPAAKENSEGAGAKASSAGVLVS
UniProt O00408, sequence (O00408 whole entry, looked up): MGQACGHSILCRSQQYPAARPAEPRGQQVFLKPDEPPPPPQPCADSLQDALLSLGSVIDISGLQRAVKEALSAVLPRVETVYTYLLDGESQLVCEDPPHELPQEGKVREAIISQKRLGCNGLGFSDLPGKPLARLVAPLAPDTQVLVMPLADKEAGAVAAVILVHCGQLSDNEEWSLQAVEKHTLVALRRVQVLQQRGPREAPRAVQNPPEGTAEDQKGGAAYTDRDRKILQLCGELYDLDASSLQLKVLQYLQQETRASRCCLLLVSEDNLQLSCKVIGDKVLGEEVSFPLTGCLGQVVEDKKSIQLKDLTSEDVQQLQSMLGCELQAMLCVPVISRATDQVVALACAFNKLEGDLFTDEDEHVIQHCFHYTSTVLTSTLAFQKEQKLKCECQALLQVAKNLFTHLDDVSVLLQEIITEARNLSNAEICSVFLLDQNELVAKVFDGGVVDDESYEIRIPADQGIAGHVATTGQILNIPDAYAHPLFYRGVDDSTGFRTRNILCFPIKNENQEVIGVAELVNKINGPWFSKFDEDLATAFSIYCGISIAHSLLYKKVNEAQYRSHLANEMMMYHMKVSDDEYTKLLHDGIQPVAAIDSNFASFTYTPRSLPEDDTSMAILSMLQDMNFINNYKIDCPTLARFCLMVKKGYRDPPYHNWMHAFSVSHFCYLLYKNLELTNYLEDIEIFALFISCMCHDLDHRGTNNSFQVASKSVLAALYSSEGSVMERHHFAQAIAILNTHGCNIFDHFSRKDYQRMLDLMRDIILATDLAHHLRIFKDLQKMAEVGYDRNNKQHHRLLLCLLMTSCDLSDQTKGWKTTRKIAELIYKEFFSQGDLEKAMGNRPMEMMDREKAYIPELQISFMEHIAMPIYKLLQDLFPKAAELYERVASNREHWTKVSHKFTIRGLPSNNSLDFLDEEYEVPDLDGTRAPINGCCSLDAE
UniProt Q8N8N7, sequence (Q8N8N7 whole entry, looked up): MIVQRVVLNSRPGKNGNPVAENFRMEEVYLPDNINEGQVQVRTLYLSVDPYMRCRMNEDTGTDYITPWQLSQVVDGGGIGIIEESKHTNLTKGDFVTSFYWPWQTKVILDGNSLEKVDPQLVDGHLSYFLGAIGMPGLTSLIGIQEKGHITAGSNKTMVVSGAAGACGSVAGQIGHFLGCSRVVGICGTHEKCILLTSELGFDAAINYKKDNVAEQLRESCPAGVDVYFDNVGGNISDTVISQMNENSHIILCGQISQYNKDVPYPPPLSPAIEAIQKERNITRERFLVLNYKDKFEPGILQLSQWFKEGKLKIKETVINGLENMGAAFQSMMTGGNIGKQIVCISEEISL
UniProt Q03393, sequence (Q03393 whole entry, looked up): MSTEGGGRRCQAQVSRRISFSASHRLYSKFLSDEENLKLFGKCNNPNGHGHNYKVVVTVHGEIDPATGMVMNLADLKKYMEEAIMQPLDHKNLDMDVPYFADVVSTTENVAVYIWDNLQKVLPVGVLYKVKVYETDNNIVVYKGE
UniProt P48634, sequence (P48634 whole entry, looked up): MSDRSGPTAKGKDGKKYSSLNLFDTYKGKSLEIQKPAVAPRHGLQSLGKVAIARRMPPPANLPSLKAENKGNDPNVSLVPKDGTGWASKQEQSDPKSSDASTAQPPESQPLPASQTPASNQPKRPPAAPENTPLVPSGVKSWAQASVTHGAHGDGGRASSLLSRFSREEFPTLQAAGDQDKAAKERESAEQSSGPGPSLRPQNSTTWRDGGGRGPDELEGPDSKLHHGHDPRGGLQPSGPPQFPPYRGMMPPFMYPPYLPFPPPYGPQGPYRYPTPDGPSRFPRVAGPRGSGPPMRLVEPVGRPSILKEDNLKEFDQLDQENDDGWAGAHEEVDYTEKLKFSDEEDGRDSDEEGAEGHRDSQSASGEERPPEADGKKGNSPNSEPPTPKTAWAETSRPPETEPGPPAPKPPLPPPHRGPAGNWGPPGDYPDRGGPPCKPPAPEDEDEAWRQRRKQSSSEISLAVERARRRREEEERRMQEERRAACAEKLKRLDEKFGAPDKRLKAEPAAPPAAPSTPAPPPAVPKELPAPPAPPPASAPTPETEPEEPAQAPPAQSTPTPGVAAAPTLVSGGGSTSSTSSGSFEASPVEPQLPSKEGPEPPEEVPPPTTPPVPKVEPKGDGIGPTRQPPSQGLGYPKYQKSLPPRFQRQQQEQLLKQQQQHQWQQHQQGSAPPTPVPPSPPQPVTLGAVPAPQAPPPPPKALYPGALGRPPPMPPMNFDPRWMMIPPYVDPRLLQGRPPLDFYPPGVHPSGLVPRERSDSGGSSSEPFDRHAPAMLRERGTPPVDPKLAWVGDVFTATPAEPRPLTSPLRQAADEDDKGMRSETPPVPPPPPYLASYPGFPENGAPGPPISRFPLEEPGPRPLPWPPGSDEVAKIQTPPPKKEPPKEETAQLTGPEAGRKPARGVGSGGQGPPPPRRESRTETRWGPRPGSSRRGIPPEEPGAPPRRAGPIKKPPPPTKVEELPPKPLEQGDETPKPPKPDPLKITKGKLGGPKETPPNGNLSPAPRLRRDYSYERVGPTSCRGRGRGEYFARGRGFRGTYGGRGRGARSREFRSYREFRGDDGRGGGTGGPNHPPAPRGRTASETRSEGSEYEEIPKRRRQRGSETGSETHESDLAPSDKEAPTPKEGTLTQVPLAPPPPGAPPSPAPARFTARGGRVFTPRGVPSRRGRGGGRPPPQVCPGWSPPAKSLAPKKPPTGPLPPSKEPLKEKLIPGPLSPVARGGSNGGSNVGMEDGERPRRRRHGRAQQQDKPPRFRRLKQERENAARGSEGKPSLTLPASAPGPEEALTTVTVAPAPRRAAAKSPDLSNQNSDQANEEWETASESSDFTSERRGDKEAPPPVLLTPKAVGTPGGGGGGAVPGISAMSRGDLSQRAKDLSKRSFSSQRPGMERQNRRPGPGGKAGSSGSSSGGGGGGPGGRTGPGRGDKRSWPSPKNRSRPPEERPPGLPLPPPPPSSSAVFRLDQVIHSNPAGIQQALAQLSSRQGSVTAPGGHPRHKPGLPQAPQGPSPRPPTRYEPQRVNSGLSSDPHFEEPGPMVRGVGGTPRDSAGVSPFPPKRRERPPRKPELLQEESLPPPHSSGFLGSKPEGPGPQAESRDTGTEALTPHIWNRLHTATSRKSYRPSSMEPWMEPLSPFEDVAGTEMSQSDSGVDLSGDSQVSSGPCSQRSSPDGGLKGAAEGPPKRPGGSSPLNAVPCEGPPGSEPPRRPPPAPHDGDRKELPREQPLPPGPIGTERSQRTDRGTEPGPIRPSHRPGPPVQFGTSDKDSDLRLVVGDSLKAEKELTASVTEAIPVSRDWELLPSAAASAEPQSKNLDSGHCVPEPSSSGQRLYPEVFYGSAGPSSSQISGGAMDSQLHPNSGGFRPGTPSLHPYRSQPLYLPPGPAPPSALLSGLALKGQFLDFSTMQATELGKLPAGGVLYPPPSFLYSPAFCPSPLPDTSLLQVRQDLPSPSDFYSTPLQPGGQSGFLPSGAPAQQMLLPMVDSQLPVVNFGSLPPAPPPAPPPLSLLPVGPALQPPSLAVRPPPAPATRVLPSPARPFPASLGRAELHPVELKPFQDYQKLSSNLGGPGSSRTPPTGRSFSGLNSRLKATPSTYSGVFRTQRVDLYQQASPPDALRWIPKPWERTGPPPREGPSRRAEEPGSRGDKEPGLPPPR
UniProt P28340, sequence (P28340 whole entry, looked up): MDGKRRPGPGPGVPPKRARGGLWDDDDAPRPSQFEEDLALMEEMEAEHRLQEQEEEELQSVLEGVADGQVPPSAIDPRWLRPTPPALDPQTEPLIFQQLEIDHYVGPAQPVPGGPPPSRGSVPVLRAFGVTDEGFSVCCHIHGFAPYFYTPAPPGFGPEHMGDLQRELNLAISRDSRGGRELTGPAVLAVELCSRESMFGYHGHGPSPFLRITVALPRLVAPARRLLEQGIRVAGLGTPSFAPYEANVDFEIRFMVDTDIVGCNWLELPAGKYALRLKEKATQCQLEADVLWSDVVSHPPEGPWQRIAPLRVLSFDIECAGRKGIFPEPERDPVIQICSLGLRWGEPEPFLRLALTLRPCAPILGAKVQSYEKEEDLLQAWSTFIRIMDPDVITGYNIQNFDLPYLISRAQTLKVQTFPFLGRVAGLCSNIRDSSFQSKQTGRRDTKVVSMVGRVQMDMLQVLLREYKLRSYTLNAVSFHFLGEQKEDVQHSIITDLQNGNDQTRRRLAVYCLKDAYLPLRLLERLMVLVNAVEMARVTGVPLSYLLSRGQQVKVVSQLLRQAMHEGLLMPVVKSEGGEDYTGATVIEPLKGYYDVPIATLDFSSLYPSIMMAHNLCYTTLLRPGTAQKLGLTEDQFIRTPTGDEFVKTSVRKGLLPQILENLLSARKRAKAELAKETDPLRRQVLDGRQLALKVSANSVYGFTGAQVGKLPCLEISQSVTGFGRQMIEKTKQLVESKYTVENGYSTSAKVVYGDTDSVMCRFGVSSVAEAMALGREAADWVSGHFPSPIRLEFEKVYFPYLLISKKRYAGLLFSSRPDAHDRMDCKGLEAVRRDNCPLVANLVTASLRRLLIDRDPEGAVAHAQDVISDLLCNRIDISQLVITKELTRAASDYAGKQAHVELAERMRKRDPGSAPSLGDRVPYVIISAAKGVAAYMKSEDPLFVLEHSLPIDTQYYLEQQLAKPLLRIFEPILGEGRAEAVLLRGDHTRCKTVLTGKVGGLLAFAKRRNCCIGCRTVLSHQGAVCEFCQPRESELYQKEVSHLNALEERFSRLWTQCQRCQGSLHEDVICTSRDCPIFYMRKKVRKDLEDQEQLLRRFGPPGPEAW

Target	log2 fold change [1]	log2 fold change [2]	log2 fold change [3]	log2 fold change [4]	log2 fold change [5]
PITRM1 isoform 2 (UniProt Q5JRX3)	0.158	-0.193	0.005	0.04	0.01
PTS (UniProt Q03393)	-0.024	-0.274 (active)	0.032	-0.093	0.022
PIK3CG (UniProt P48736)	-0.076	-0.065	0.109	-0.047	-0.105
PDE2A (UniProt O00408)	0.012	0.067	0.163	0.039	0
PLA2G4B isoform 6 (UniProt P0C869)	-0.003	0.024	-0.052	0.099	-0.019
PKN1 isoform 2 (UniProt Q16512)	-0.003	0.017	0.023	0.029	0.022
PRKCSH (UniProt K7ELL7)	0.045	-0.027	-0.157	-0.112	-0.048
PHKB isoform 3 (UniProt Q93100)	0.015	0.011	0.042	-0.012	-0.066
POGK (UniProt Q9P215)	-0.142	0.13	-0.008	0.016	-0.068
PPP2R5C isoform 4 (UniProt Q13362)	-0.057	0.003	0.021	-0.103	0.021
PTGR2 (UniProt Q8N8N7)	0.009	0.039	-0.003	-0.048	-0.004
PTPN6 isoform 4 (UniProt P29350)	0.12	0.029	0.063	0.047	0.133
PWP1 (UniProt Q13610)	0.041	-0.041	-0.052	-0.004	0.088
POLD1 (UniProt P28340)	0.026	0.003	0.011	0.03	0.042
PPP2R5C isoform 5 (UniProt Q13362)	-0.068	0.011	-0.02	-0.024	0.071
PRKDC (UniProt P78527)	-0.073	-0.123	-0.064	0.028	-0.048
PRKCB isoform 2 (UniProt P05771)	-0.007	-0.022	0.086	0.07	-0.005
PRMT7 (UniProt Q9NVM4)	-0.002	-0.029	0.009	-0.039	0.014
PHGDH (UniProt O43175)	-0.014	0.017	0.047	0.046	0.052
PRKCSH isoform 2 (UniProt P14314)	0.084	-0.09	-0.067	-0.128	-0.33
PFDN2 (UniProt Q9UHV9)	0.044	-0.055	-0.016	-0.008	0.063
PLEKHF1 (UniProt Q96S99)	-0.019	0.034	0.029	0.01	0.014
PRPF6 (UniProt O94906)	-0.006	0.015	-0.012	-0.01	0.04
PRRC2A (UniProt P48634)	-0.047	0.003	0.001	0.017	-0.02
